# Measurements taken from article PMC5540273 (PLoS ONE, 2017).
# Experiments:
# Conditions in all cases: concentration: 1 μM, replicates: in singlicate; n = 1
# HIPK4 = system: HIPK4
# HPK1 = system: HPK1
# HUNK = system: HUNK
# ICK = system: ICK
# IGF1R = system: IGF1R
# IKK-alpha = system: T1, IKK-alpha
# T1 construct: gene CHUK
# IKK-beta = system: T2, IKK-beta
# T2 construct: gene IKBKB
# IKK-epsilon = system: T3, IKK-epsilon
# T3 construct: gene IKBKE
# INSRR = system: INSRR
# INSR = system: INSR
# IRAK1 = system: IRAK1
# IRAK3 = system: IRAK3
# IRAK4 = system: IRAK4
# ITK = system: ITK
# [1] = system: JAK1(JH1domain-catalytic)
# [2] = system: JAK1(JH2domain-pseudokinase)
# [3] = system: JAK2(JH1domain-catalytic)
# [4] = system: JAK3(JH1domain-catalytic)
# JNK1 = system: T4, JNK1
# T4 construct: gene MAPK8
# JNK2 = system: T5, JNK2
# T5 construct: gene MAPK9
# 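Note: KINOMEscan kinase panel screen.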
SMILES,%Inh (HIPK4) [%],%Inh (HPK1) [%],%Inh (HUNK) [%],%Inh (ICK) [%],%Inh (IGF1R) [%],%Inh (IKK-alpha) [%],%Inh (IKK-beta) [%],%Inh (IKK-epsilon) [%],%Inh (INSRR) [%],%Inh (INSR) [%],%Inh (IRAK1) [%],%Inh (IRAK3) [%],%Inh (IRAK4) [%],%Inh (ITK) [%],%Inh [1] [%],%Inh [2] [%],%Inh [3] [%],%Inh [4] [%],%Inh (JNK1) [%],%Inh (JNK2) [%]
COc1cccc(C2=C(Nc3cc(Cl)c(O)c(Cl)c3)C(=O)NC2=O)c1 [SB-390767],0,43,0,27,5,37,56,0,0,0,43,0,47,18,12,0,40,93.7,27,20
O=c1cc(N2CCOCC2)nc2n(Cc3ccccc3F)ccn12 [GSK2297428],0,34,0,0,7,0,0,0,0,0,0,0,0,15,10,0,0,0,1,11
CCCCc1nn2ncccc2c1-c1ccnc(NC2CC2)n1 [GW684374],0,3,2,7,0,0,3,0,0,0,28,13,12,0,7,0,0,0,63,84
Cc1ccc(NC(=O)Nc2ccc(Cl)cc2)cc1-c1ccc(C(=O)Nc2ccncc2)cc1 [GSK1398472],0,43,23,17,6,0,8,5,0,0,17,4,7,18,6,0,0,0,0,7
O=C(Nc1n[nH]c2cc(-c3ccsc3)ccc12)C1CC1 [SB-732932],17,0,0,63,0,9,9,0,14,9,3,22,9,0,0,4,8,0,36,25
c1ccc(-c2ccnc3[nH]ccc23)cc1 [SB-693578],0,48,2,13,14,47,64,0,0,5,64,0,43,18,1,2,69,76,32,0
CNc1cc(-c2ccc3c(N)n[nH]c3c2)nc(N)n1 [GSK2224810],14,41,5,12,0,6,0,39,0,19,0,0,0,3,12,35,4,0,0,6
Cc1ccccc1Cn1ccn2c(=O)cc(N3CCOCC3)nc12 [GSK2269905],0,32,7,0,2,0,12,0,0,17,0,0,13,20,0,0,0,0,21,20
CC(=O)c1c(C)c2cnc(Nc3ccn(C)n3)nc2n(C2CCCC2)c1=O,0,0,0,0,1,0,0,0,0,0,11,0,11,0,0,0,0,9,8,18
CS(=O)(=O)Cc1ccc(Nc2nccc(-c3c(-c4cccc(NC(=O)C5CCCCC5)c4)nn4ncccc34)n2)cc1 [GSK350559],0,14,7,14,68,0,12,32,20,42,24,3,25,6,0,0,16,43,43,49
CCc1ccc(-c2ccc3c(c2)-c2n[nH]cc2S(=O)(=O)N3C)cc1,23,16,34,0,0,0,0,0,0,0,0,0,0,0,18,14,3,0,1,0
Cc1ccc(NC(=O)Nc2ccccc2)cc1-c1ccc(C(=O)Nc2ccncc2)cc1 [GSK1398471],10,37,22,2,11,0,0,5,0,3,0,0,0,8,31,0,0,0,11,29
Nc1cccc(-c2ccc3c(N)n[nH]c3c2)n1 [GSK2192730],0,35,0,9,0,0,18,0,0,3,0,17,4,0,14,65,100,0,0,2
COc1ccc(Nc2nccc(-c3ccc(NC(=O)c4cc5cc(F)ccc5[nH]4)cc3)n2)cc1 [GSK1229496],0,38,0,0,0,0,0,8,0,0,10,0,0,0,0,0,18,0,4,9
CNC(=O)c1ccc(C)c(-n2c(C)cc(OCc3ccc(F)cc3F)c(Br)c2=O)c1,0,0,0,0,0,0,0,0,6,0,0,0,0,0,0,0,0,0,0,100
Cc1c(Cn2c3ccccc3n3c(=O)cc(N4CCOCC4)nc23)cccc1C(F)(F)F [GSK2306394],0,5,0,6,33,35,27,0,11,0,0,14,11,11,13,0,35,0,21,5

SMILES,%Inh (HIPK4) [%],%Inh (HPK1) [%],%Inh (HUNK) [%],%Inh (ICK) [%],%Inh (IGF1R) [%],%Inh (IKK-alpha) [%],%Inh (IKK-beta) [%],%Inh (IKK-epsilon) [%],%Inh (INSRR) [%],%Inh (INSR) [%],%Inh (IRAK1) [%],%Inh (IRAK3) [%],%Inh (IRAK4) [%],%Inh (ITK) [%],%Inh [1] [%],%Inh [2] [%],%Inh [3] [%],%Inh [4] [%],%Inh (JNK1) [%],%Inh (JNK2) [%]
Cc1ccc(-c2nc(Nc3ccncc3)c3ccccc3n2)s1 [GSK189015],27,41,0,19,18,2,20,0,22,9,0,19,2,22,16,38,3,0,20,19
COc1cccc(NC(=O)Nc2ccc(C)c(-c3ccc(C(=O)Nc4ccncc4)cc3)c2)c1 [GSK1398474],27,78,2,17,12,0,84,22,0,0,0,7,1,11,20,0,0,0,8,39
O=C(Nc1n[nH]c2nc(-c3ccco3)c(Br)cc12)C1CCN(Cc2ccccc2)C1.O=C(O)[C@H](O)[C@@H](O)C(=O)O (centres unmarked) [SB-742034],1,0,33,22,0,0,26,19,0,12,0,35,0,13,0,61,23,0,37,0
FC(F)(F)c1ccccc1-c1cc(-c2c[nH]nc2-c2ccccn2)ccn1 [GW679396],0,0,0,3,0,0,0,100,0,0,0,0,0,8,5,0,0,0,30,32
COc1ccc2cc(-c3nc(-c4ccccc4C(C)C)[nH]c3-c3ccncc3)ccc2c1 [SB-660566],0,37,0,22,9,19,26,14,1,5,23,0,42,8,11,0,100,0,23,44
COc1ccc(CSc2nnc(-c3ccc4nccn4c3)o2)cc1C(F)(F)F,6,0,0,0,0,10,7,11,8,5,44,30,38,20,0,0,13,1,0,0
COc1cccc(CNC(=O)NC2CCN(c3ccnc(Nc4ccc(F)cc4)n3)C2)c1 (centres unmarked) [GSK1379723],0,40,0,21,4,44,14,0,18,0,23,5,17,9,5,0,6,0,32,3
Cn1cncc1C(=O)NC1CCN(c2ccnc(Nc3ccc(F)cc3)n2)C1 (centres unmarked) [GSK1379717],0,68,0,31,0,25,17,33,0,10,41,0,26,1,17,0,100,0,29,3
CC(C)c1cc(-c2ccc3c(N)n[nH]c3c2)nc(N)n1 [GSK2250882],30,45,0,0,6,0,4,10,0,4,31,4,0,11,0,8,0,0,21,30
CC(=O)c1c(C)c2cnc(Nc3ccc(N4CCNCC4)cn3)nc2n(C2CCCC2)c1=O,8,0,0,0,0,0,0,15,0,0,0,0,0,0,0,11,0,0,11,0
COc1nccc(-c2c(-c3ccc(F)cc3)ncn2CCCN2CCOCC2)n1 [SB-282852],0,21,0,16,0,26,21,8,0,0,3,0,0,53,36,0,4,12,41,61
COc1cc2ncnc(Nc3cccc(Br)c3)c2cc1OC.Cl [GI230329],68,50,6,3,0,0,0,18,0,0,36,21,1,0,3,0,6,0,18,56
Fc1ccc(-c2nc3n(c2-c2ccncc2)CCS3)cc1 [GI98581],0,44,8,0,17,0,0,0,6,0,3,4,0,5,10,0,0,0,73,96.2
O=C1NC(=O)C(c2ccc(Cl)cc2)=C1Nc1cccc(Cl)c1 [SB-317651],0,12,0,28,0,0,0,0,0,11,0,0,0,5,26,0,11,0,61,56
COC(=O)c1cccc(NC(=O)NC2CCN(c3ccnc(Nc4ccc(OC)cc4)n3)C2)c1 (centres unmarked) [GSK1379746],0,41,0,12,1,44,18,29,0,0,35,0,23,13,14,0,2,0,37,0
